A short description of experiment [1]: Viability qHTS for spleen associated tyrosine kinase inhibitor (SYKi) naive MV4-11 cells (AID 1963823). Also: nearly all actives have a fitted effect of over 40% in size. In outline:
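Read-out: CellTiter-Glo luminescence. Exposure: 72 hr, 37 C, 5% CO2, 95% humidity. Cells: MV4-11 without SYK inhibitor history, 500/well, qHTS format.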

Experiment [2] can be described thus: Viability qHTS for spleen associated tyrosine kinase inhibitor (SYKi) drug resistant MV4-11 cells (AID 1963824). Also: nearly all actives have a fitted effect of over 35% in size. An outline of the steps: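 SYK inhibitor-resistant MV4-11 AML cells, 500 per well, added to predispensed compounds and incubated 72 hr at 37 C, 5% CO2. Viability measured by CellTiter-Glo luminescence after 10 min at room temperature.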
Experiment [3] in a line: Quantitative highthroughput screen to assess conditional lethalithy of NOMO1 cells grown in RPMI1640 with untreated serum (RPMI+s) (AID 1963876). Also: nearly all actives have a fitted effect of over 35% in size.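 As to Viability: 100% = DMSO wells and 0% = empty wells without cells.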 An outline of the steps: (§1)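 Each medium arm—HPLM with 10% dialyzed FBS, or RPMI1640 with 5 mM glucose and 10% untreated or dialyzed FBS—was screened against an 11-point, 3-fold compound titration for 48 h at 37 °C, with CellTiter-Glo luminescence as endpoint.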

A short description of experiment [4]: Quantitative highthroughput screen to assess conditional lethalithy of NOMO1 cells grown in Human Plasma-Like Medium with dialyzed fetal bovine serum (HPLM+ds) (AID 1963878). Also: nearly all actives have a fitted effect of over 35% in size.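 As to Viability: 100% = DMSO wells and 0% = empty wells on each plate.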 In outline: as §1
Experiment [5] can be described thus: Quantitative highthroughput screen to assess conditional lethalithy of P12 Ichikawa cells grown in Human Plasma-Like Medium with dialyzed fetal bovine serum (HPLM+ds) (AID 1963879). Also: nearly all actives have a fitted effect of over 35% in size. As to Viability: series mostly up to about 46 µM. The note with it: Potency: viability. An outline of the steps:
as §1

Experiment [6] in a line: Quantitative highthroughput screen to assess conditional lethalithy of P12 Ichikawa cells grown in RPMI1640 with dialyzed fetal bovine serum (RPMI+ds) (AID 1963880). Also: nearly all actives have a fitted effect of over 35% in size.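 As to Viability: 100% = DMSO wells and 0% = empty wells on each plate.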 As to conditions: Potency: P12-Ichikawa viability. An outline of the steps:
as §1

Experiment [7] is described as follows: Quantitative highthroughput screen to assess conditional lethalithy of P12 Ichikawa cells grown in RPMI1640 with untreated serum (RPMI+s) (AID 1963881). Also: nearly all actives have a fitted effect of over 35% in size.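 As to Viability: series mostly up to about 46 µM; 100% = DMSO wells and 0% = empty wells without cells.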 As to conditions: Potency: viability. An outline of the steps: as §1
Experiment [8] is described as follows: Cellular viability qHTS for adrenocortical cancer (ACC) cell line SW-13 (AID 1963989). Also: nearly all actives have a fitted effect of over 65% in size.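 As to activity (max response): cells grown in serum-free medium with ITS supplement; % is scaled to controls: 0 for no effect and ±100 for the full control effect.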 As to conditions: SW-13 ACC cells viability, CellTiter-Glo, 48 h; activity (max response): hits give low values. An outline of the steps:
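Here, serum-free SW-13 cultures were dosed up to 46 uM. Following 48 h, ATP-dependent luminescence (CellTiter-Glo) reported viable cells, and logistic modeling produced IC50 values.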

A short description of experiment [9]: Cellular viability qHTS for adrenocortical cancer (ACC) cell line NCI-H295R (AID 1963990). Also: nearly all actives have a fitted effect of over 60% in size.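 As to activity change, negative = viability loss: 0% = DMSO only wells and -100% = full killing with cytotoxic reference compound.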 An outline of the steps:
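Viability of NCI-H295R after 48 h of treatment (final up to 46 uM) measured through cellular ATP luminescence.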

Experiment [10] in a line: Quantitative highthroughput screen to assess conditional lethalithy of SEM cells grown in Human Plasma-Like Medium with dialyzed fetal bovine serum (HPLM+ds) (AID 1963882). Also: nearly all actives have a fitted effect of over 35% in size. As to Viability: series mostly up to about 46 µM. An outline of the steps: as §1
A short description of experiment [11]: Quantitative highthroughput screen to assess conditional lethalithy of SEM cells grown in RPMI1640 with unreated serum (RPMI+s) (AID 1963883). Also: nearly all actives have a fitted effect of over 35% in size.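 As to Viability: 100% = DMSO wells and 0% = empty wells without cells.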 In outline:
as §1

Experiment [12] in a line: Quantitative highthroughput screen to assess conditional lethalithy of SEM cells grown in RPMI1640 with dialyzed fetal bovine serum (RPMI+ds) (AID 1963884). Also: nearly all actives have a fitted effect of over 35% in size.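 As to Viability: series mostly up to about 46 µM; 100% = DMSO control wells and 0% = empty wells without cells.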 An outline of the steps: as §1

Several values for one entry are separate records, joined by “and”; a condition that tells them apart may be missing. Equal entries are not always repeated. Records with an inconclusive call do not appear. Unmarked numbers belong to inactive results. Activity calls are given as the source filed them. Calls follow the shape of the dose curve; as a rule, active = well fitted curve in the direction sought with a large enough effect; inconclusive = small, poorly fitted or top-dose-only effect, or another doubt; inactive = no such curve, though single readings can be large; an effect the other way counts as inactive or inconclusive.
Potency is read from the fitted curve at half-maximal effect.

Take `CC1(C)CNc2cc(NC(=O)c3cccnc3NCc3ccncc3)ccc21`: the Potency in [1] is 2.31 µM (active); in experiment [2], 5.17 µM (active) and 5.9 µM (active). Moreover, the Potency result in [3], in [4], in [5], in experiment [6], in [7] and in experiment [9] was “inactive” in each case. Further, the activity (max response) in experiment [8] is -22.3%.
For `COc1ccc2[nH]cc(CCNC(C)=O)c2c1`, the Potency entry in experiment [1], in experiment [2], in [3], in experiment [4], in experiment [5] and in [6] was “inactive” throughout. Further, the Potency result in [7], in [10], in experiment [11], in experiment [12] and in experiment [9] was “inactive” throughout. In addition, the activity (max response) in [8] is -5.05% and -7.41%.
With `O=C(Nc1cccnc1)N1CCC(Cc2cccc(Oc3ccc(C(F)(F)F)cn3)c2)CC1`, the Potency in [1] was 3.66 µM (active) and 4.17 µM (active); in [2], 4.61 µM (active) and 3.72 µM (active); in [3], 10.5 µM (active); in experiment [4], 8.33 µM (active); in experiment [5], 8.33 µM (active); in experiment [6] it was 4.18 µM (active). Besides, the Potency was 3.72 µM (active) in experiment [7], 2.96 µM (active) in experiment [11], 15.8 µM (active) in [8] and 17.8 µM (active) in experiment [9].
Regarding `O=C(CCCCCCC(=O)Nc1ccc([C@H]2O[C@@H](CSc3nc(-c4ccccc4)c(-c4ccccc4)o3)C[C@@H](c3ccc(CO)cc3)O2)cc1)NO`, the Potency in experiment [1] was 16.4 µM (active); in [2], 18.4 µM (active); in experiment [3], 9.35 µM (active); in experiment [4] it was 8.33 µM (active); in experiment [5] it was 4.69 µM (active); in [6], 3.32 µM (active). Further, the Potency in [7] is 4.69 µM (active); in [10], 7.43 µM (active); in experiment [11], 7.43 µM (active); in experiment [12], 6.62 µM (active). Also, the activity (max response) in experiment [8] was -9.54%. For the same compound, in experiment [9], the activity change, negative = viability loss is -23.6% [at 9.17 µM].
Consider `COc1cc2nc(N3CCCN(C)CC3)nc(NC3CCN(Cc4ccccc4)CC3)c2cc1OC`, for which the Potency in experiment [1] is 2.35 µM (active); in experiment [2] it was 2.35 µM (active); in experiment [3] it was 8.33 µM (active); in experiment [4] it was 5.26 µM (active); in experiment [6] it was 11.8 µM (active); in experiment [7], 13.2 µM (active). Also, the Potency in experiment [10] is 5.26 µM (active); in experiment [11], 11.8 µM (active); in [8], 5.62 µM (active); in experiment [9], 8.91 µM (active).

(Values after PubChem BioAssay (NCATS).)
